Compound activity as filed in PubChem.
This excerpt belongs to a sample that is enriched for hits.
Dicer inh = inhibitors of Dicer pre-microRNA processing, primary screen, biochemical, cat-ELCCA, chemiluminescence; AID 1347074, 2019; hit rate 6% among 47,000; cat-ELCCA pre-miR-21 Dicer processing; stronger effect = higher value; z-score at 25 µM; Endoribonuclease Dicer (Homo sapiens), Q9UPY3; in the data active means z-score above about 3, passing the limit was not always enough;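 further: plate controls were vehicle for no effect and no enzyme for full effect; higher signal means more uncleaved substrate so more Dicer inhibition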
Target sequence (Q9UPY3 whole entry, looked up): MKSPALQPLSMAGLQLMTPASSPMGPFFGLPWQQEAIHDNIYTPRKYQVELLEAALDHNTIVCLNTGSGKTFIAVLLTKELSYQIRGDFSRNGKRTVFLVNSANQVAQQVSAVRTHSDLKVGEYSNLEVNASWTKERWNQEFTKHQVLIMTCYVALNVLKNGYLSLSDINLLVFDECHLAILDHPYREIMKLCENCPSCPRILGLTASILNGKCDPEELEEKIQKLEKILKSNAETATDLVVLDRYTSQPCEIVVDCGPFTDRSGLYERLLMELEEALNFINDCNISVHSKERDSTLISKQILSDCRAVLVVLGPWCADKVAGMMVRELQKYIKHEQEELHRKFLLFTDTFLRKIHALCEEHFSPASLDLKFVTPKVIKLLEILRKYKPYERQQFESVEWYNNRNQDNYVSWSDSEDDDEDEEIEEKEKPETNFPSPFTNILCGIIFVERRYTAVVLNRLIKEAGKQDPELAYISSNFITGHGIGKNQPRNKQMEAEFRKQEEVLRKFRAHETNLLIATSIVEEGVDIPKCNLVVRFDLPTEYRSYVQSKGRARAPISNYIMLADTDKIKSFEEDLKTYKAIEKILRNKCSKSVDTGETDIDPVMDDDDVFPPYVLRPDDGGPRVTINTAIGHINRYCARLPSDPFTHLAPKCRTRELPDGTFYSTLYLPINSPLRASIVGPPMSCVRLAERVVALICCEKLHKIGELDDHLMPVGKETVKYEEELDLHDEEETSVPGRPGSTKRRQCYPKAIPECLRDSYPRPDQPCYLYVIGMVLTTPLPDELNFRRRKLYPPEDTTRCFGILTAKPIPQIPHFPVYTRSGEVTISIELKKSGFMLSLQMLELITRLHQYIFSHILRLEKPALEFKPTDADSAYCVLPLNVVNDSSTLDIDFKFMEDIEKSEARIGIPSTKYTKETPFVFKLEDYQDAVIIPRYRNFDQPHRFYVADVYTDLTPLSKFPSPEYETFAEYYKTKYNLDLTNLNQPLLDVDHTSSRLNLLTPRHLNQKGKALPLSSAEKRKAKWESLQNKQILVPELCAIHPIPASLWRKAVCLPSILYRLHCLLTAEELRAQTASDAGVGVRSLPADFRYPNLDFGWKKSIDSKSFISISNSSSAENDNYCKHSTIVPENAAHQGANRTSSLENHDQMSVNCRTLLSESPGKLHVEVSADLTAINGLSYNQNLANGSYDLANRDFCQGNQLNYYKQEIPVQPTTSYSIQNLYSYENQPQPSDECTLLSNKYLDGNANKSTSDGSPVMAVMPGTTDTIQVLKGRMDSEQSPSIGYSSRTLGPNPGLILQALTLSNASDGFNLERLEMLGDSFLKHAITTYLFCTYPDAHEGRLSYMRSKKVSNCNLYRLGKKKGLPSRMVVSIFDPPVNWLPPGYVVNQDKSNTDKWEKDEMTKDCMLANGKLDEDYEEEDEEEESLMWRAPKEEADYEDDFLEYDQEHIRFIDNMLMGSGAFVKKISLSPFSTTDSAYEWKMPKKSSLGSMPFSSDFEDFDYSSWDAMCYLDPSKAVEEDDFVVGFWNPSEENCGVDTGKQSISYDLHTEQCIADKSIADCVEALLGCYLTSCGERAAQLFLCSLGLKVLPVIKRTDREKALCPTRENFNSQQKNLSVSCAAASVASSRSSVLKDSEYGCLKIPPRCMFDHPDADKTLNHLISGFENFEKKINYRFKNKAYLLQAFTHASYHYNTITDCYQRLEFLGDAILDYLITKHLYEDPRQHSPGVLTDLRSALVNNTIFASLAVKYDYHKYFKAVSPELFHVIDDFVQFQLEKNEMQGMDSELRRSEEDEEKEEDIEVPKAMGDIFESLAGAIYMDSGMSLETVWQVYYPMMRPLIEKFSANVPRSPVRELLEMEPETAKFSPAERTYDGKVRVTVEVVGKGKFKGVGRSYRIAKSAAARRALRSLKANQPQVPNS
Starred values were filed as active, the others as inactive; ! = a repeat was not active.

SMILES	Dicer inh
CC(=O)NNC(=O)c1c(C)nc2cc(C)ccn12	-1.04
Nc1nc(-c2cccs2)cs1	-0.87
O=S(=O)(Nc1ncccc1OCc1ccc(Cl)c(Cl)c1)c1ccc(Cl)cc1	0.8
CC1=CC(C)(C)N(C(=O)NC2CCCCC2)c2cc(C)ccc21	-0.28
CN(CCc1ccccn1)Cc1ccc(F)cc1	-0.8
c1cc(CNc2ccc3c(c2)OCO3)ccn1	1.7
COc1nc(C)nc(N/C=C2\C(=O)c3ccccc3N(C)S2(=O)=O)n1	-1.95
COc1ccc(-c2nc3n(n2)C(=O)CC(c2cccs2)S3)cc1 (stereo unspecified)	5.59*
Cc1ccc(C(=O)c2ccccc2C(=O)O)cc1C	0.06
CCCCN1C(=O)C2(/C(=C(/O)c3ccc(C)cc3)C(=O)C(=O)N2CCCN(C)C)c2ccccc21 (stereo unspecified)	1.8
COc1cc(OC)c2nc(C)c3c(c2c1)N(c1cccc(C(F)(F)F)c1)CC3	-1.03
Nc1nnc(SCC(=O)N2CCN(S(=O)(=O)c3ccccc3)C2)s1	-0.59
COC(=O)c1ccc(N2CCc3cc4ccc(C)cc4nc32)cc1	3.05*
Cc1cc(C)nc(SCC(=O)Nc2c(C)n[nH]c2C)n1	0.71
CN(C)C(=O)COc1ccc2ccccc2c1	-0.66
O=C(Nc1cccc(O)c1)C1CC(c2cccc(Br)c2)=NO1 (stereo unspecified)	0.55
CC(C)(C)c1ccc(-c2[nH]nc(NS(=O)(=O)c3ccccc3)c2Br)cc1	-4.57
Cc1c(-c2ccccc2)c(CN2CCN(C)CC2)n2ccccc12	-1.43
CCCc1c(OCCCOc2ccc3c(=O)c(-c4ccccc4)coc3c2)ccc(C(C)=O)c1O	-1.33
c1ccc2c(c1)nc1n2CN(CCN2CCOCC2)CN1	3.2*
CNC(=S)N/N=C(/N)c1ccccn1	4.35*
CC(=O)/C(N=Nc1cc(Cl)cc(Cl)c1)=C(\C)O	0.68
Cc1cc(C)c(C(=O)CC2(O)C(=O)N(C)c3ccccc32)c(C)c1 (stereo unspecified)	-0.57
Cc1onc(-c2ccccc2Cl)c1NC(=O)Nc1ccc(F)cc1	1.16
COc1ccc(-c2nc(S(=O)(=O)c3ccccc3)c(N3CCCCC3)o2)cc1OC	1.46
SMILES	Dicer inh
Oc1ccc(-c2csc(Nc3ccccn3)n2)cc1	0.3
C=CCn1c(SCC)nc2c(c1=O)C1(CCCC1)Cc1ccccc1-2	-3.62
COC(=O)Cn1cnc(=O)c(C#N)c1C	3.37*
Cc1ccc(S/C=C(\C#N)S(=O)(=O)c2ccc(Cl)cc2)cc1	-0.41
O=C(Nc1cc(C(F)(F)F)ccc1N1CCOCC1)c1cccnc1Oc1ccccc1	-0.36
COc1ccc(OCc2nc3c4c5c(sc4ncn3n2)CCCCC5)cc1	4.25*
O=C1CSC(c2ccc(Cl)cc2)N1CCN1C(=O)CSC1c1ccc(Cl)cc1 (stereo unspecified)	-1.3
O=S(=O)(NCCCc1nc2ccccc2[nH]1)c1ccccc1	-1.29
Cc1ccc(S(=O)(=O)N/N=C/c2ccc(Cl)cc2)cc1	-0.02
C=CCN1C(=O)/C(=C\c2ccccc2Cl)N=C1c1ccccc1	-0.82
COc1cccc2c1NC(c1cccc(Br)c1)C1CC=CC21 (stereo unspecified)	2.03
Clc1ccc(-c2nc(-c3ccncc3)no2)cc1	1.73
CN(C)c1ccc(CNc2nc3ccccc3n2C)cc1	-0.16
Cc1c(CC(=O)O)sc2ccc(Cl)cc12	-1.14
Cc1ccc(-c2cc(=O)c3c(=O)n(-c4ccccc4)[nH]c3[nH]2)cc1	-0.59
COc1cc(C2C(C#N)=C(N)Oc3c2ccc2ccccc32)ccc1O (stereo unspecified)	8.38
Clc1ccc(CN2CCN(C3CCCCC3)CC2)cc1	-2.45
O=C(Nc1ncnc2oc(-c3ccccc3)c(-c3ccccc3)c12)c1ccco1	2.54
COC(=O)CN(C#N)c1nc(C)cc(C)n1	6.69*
COc1ccc(-c2c(C)oc3cc(OC)ccc23)cc1	0.14
CC(=O)c1c(OCc2ccccc2)ccc(C(C)(C)C)c1O	-0.43
O=S(=O)(Nc1ccc(Br)cc1)c1ccccc1	1.76
Cc1nn(C)c(NNC(=O)c2ccccc2Cl)c1[N+](=O)[O-]	0.46
COC(=O)c1sc(N2CCCC2)c(C#N)c1-c1cccs1	-2.21
COc1cccc(N2C(=O)C3C4c5ccccc5C(c5ccccc54)C3C2=O)c1 (stereo unspecified)	3.7*
SMILES	Dicer inh
COc1cccc(NC(=O)Nc2ccc(Oc3c(Cl)cccc3Cl)nc2)c1	-0.35
CC1=C(C(=O)OCC2CCCO2)C(c2coc3ccc(Cl)cc3c2=O)C2=C(CC(C)(C)CC2=O)N1 (stereo unspecified)	3.19*
COc1cc2nc(-c3ccc(C)cc3)oc(=O)c2cc1OC	-1.42
COc1ccc(O)c(C2=NN3C(C2)c2cccc(OC)c2OC3c2ccc(O)c(OC)c2)c1 (stereo unspecified)	0.94
CS/C(NCc1cccnc1)=C(/C#N)C(=O)C1CC1	-7.87
COc1ccc(-n2c(-c3cc(-c4ccccc4)sc3N)n[nH]c2=S)cc1	5.42*
CC(=O)c1cc(-c2ccc(Cl)cc2)oc1C	-3.04
COc1cccc2c1OC(c1ccc(O)cc1)N1N=C(c3ccccc3O)CC21 (stereo unspecified)	4.01
CCOC(=O)N1CCN(c2ncc3c(n2)CC(c2ccc(OC)c(OC)c2)CC3=O)CC1 (stereo unspecified)	3.47*
CN(C)c1ccc(C2Nc3ccccc3NC3=C2C(=O)CC(c2cccs2)C3)cc1 (stereo unspecified)	-3.09
Nc1nc2c(nc(NCCCN3CCOCC3)n2[C@H]2O[C@@H](CO)[C@H](O)[C@@H]2O)c(=O)[nH]1	3.48*
Cc1nc(SCc2c(F)cccc2Cl)[nH]c(=O)c1C	-0.59
Cc1csc(NS(=O)(=O)c2ccc(Cl)cc2)c1-c1nc2ccccc2s1	4.18*
O=C(O)c1cscc1Sc1ccc(Cl)cc1	-0.33
CCOC(=O)C1=C(C)N(c2ccc(OCC)cc2)C(=O)C1	2.27
O=[N+]([O-])c1ccc(N/N=C/c2ccccc2OC(F)(F)F)nc1	1.5
CC(=O)N1N=C(c2ccc(C)cc2)OC1c1cccnc1 (stereo unspecified)	0.44
C=CCn1c(NCc2cc(Cl)ccc2O)nc2ccccc21	3.89*
CC(C)C(N)C(O)(c1ccccc1)c1ccccc1 (stereo unspecified)	3.85*
CC12CCC3c4ccc(Oc5ccc([N+](=O)[O-])cc5)cc4CCC3C1CCC2O (stereo unspecified)	0.52
COc1ccc2nc(SCC(=O)Nc3ncc(Br)s3)[nH]c2c1	0.68
COc1ccc(C(=O)CSc2nnc(-c3ccccc3Br)n2C)cc1	0.5
CN(C)CCCN1c2ccccc2CCc2ccc(Cl)cc21	24.9
COc1ccc(C2=Nc3cccc4cccc(c34)N2)cc1	0.66
COc1ccc(-c2nc(C#N)c(NCc3ccco3)o2)cc1	-1.14
SMILES	Dicer inh
CC(C(=O)O)c1cccc(Oc2ccccc2)c1 (stereo unspecified)	-0.07
COc1ccc(C2(CNS(=O)(=O)c3ccccc3)CCCC2)cc1OC	5.94*
COC(=O)C1=C(NC(=O)NC(=O)N(c2ccccc2)S(C)(=O)=O)CCS1	-0.12
COc1cc2c(cc1OC)C(c1ccccc1N)=NCC2	-2.89
Cc1cccc(C2N3CC4(C)CN2CC(C)(C3)C4)c1 (stereo unspecified)	-0.26
C=C(C)C1CC=C(C)C(OC(=O)c2ccccc2C(=O)O)C1 (stereo unspecified)	1.37
CC1CN(c2ccc(Cl)cc2)c2nc3c(c(=O)n(CC(=O)O)c(=O)n3C)n2C1 (stereo unspecified)	-0.03
Cc1ccc(-c2cn3c4ccccc4nc3n2CCO)cc1	1.28
COc1ccccc1C(=O)CC1(O)C(=O)N(CCc2ccccc2)c2ccc(Br)cc21 (stereo unspecified)	4.28*
O=C(OCc1ccc(Cl)cc1)c1cnc(Sc2ccc(Cl)cc2)nc1C(F)(F)F	-4.04
Cc1cc(S(=O)(=O)n2cccc2)c(Cl)cc1Cl	-1.55
